Experimental data taken from PubChem BioAssay AID2289 (National Center for Advancing Translational Sciences (NCATS), 2010).
The campaign covered roughly 340,000 compounds. About 3,300 (0.97%) were called active. Inconclusive results (about 9%) are left out. Calls follow the shape of the dose curve; as a rule, active = well fitted inhibition curve with a large enough effect; inconclusive = small, poorly fitted or top-dose-only effect, or effect the other way; inactive = flat fitted curve, though single readings scatter. This is one part of the list.

Assay: qHTS Assay for Modulators of miRNAs and/or Inhibitors of miR-21; also: nearly all actives have a fitted effect of over 55% in size
Details: HeLa miR-21-FLuc reporter, luciferase luminescence, 48 h; actives lower the signal
Summary of the method: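 HeLa miR-21-FLuc reporter line, endogenous miR-21; 2000 cells/well in DMEM/10% FBS; compound titration up to ~40uM final, 48 h, 37 degree Celsius; luciferase detection reagent, 15 min lysis, CCD luminescence.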
Potency is read from the fitted curve at half-maximal effect.

Potency, active:
COc1cccc(C(=O)NN2C(=S)N(c3ccccc3)C(=O)C2CC(N)=O)c1 (centres undefined) 6.56 µM
NC(=O)CC1C(=O)N(c2ccccc2)C(=S)N1NC(=O)c1ccc(Br)cc1 (centres undefined) 7.36 µM
COc1ccc(-c2nnc(-c3ccc(Br)o3)o2)cc1OC 14.7 µM
COc1ccccc1-c1nnc(-c2ccc(N3CCOCC3)cc2)o1 7.36 µM
CCOc1ccc(-c2nnc(-c3cccs3)o2)cc1OCC 6.56 µM
COc1ccc(-c2nnc(-c3ccccc3)o2)cc1OC 3.69 µM
CN(C)c1ccc(-c2nnc(-c3cccs3)o2)cc1 0.117 µM
c1csc(-c2nc(-c3ccc(-c4ccon4)s3)no2)c1 0.329 µM
COc1ccc(-c2noc(-c3cccs3)n2)cc1OC 0.826 µM
COc1ccc(CCN(C)C(=O)CCc2nnc(-c3ccccc3)o2)cc1OC 4.65 µM
COc1ccc(-c2nnc(-c3cccs3)o2)cc1OC 2 µM
CCOc1ccc(-c2nnc(-c3ccco3)o2)cc1OCC 16.5 µM
CCOc1cc(/C=C2\N=C3CCCCCN3C2=O)ccc1O 14.7 µM
Cc1sc(NC(=O)c2ccccc2F)c(CN2CCCCC2C)c1C (centres undefined) 2.07 µM
O=C(c1ccc(-c2cc(Cl)ccc2Cl)o1)N1CCOCC1 18.5 µM
Cc1ccc(-c2ccc(/C=N/O)o2)cc1[N+](=O)[O-] 16.5 µM
CCOC(=O)c1c(C)oc2c1c(C(c1ccncc1)N1CCOCC1)c(O)c1ccccc12 (centres undefined) 16.5 µM
Cc1ccc(C(=O)C(C)OC(=O)c2ccccc2[N+](=O)[O-])cc1 (centres undefined) 4.65 µM
O=C(CC1NCCc2ccccc21)Nc1cccc(Cl)c1 (centres undefined) 16.5 µM
CN(C)c1ccc(-n2cccc2/C=N/n2cnnc2)cc1 8.26 µM
NC1=NC(=O)/C(=C/c2cn(Cc3ccccc3)c3ccccc23)S1 9.27 µM
Cn1cc([N+](=O)[O-])c(C(=O)Nc2ccc(-c3nc4ccccc4o3)cc2)n1 7.36 µM
N/C(=N\OC(=O)CSc1ccccc1)c1ccncc1 14.7 µM
COc1ccc(-c2cc3ccc(OCC(C)=O)cc3oc2=O)cc1OC 3.69 µM
Cc1cc(C)n2ncc(C(=O)NCCc3ccccc3)c2n1 18.5 µM
Cc1ccccc1OCc1nc2ccccc2c(=O)n1/N=C/c1ccco1 10.4 µM
CCN(CC)CCCNc1ncnc2c1cnn2-c1ccc(C)c(C)c1 6.56 µM
N/C(=N\OC(=O)COc1ccc(Br)cc1Cl)c1ccccn1 0.117 µM
CC(C)CSc1nnc2c3ccccc3n(C)c2n1 1.31 µM
